Experimental data reported in PubChem BioAssay (NCATS).
Results filed as inconclusive are left out. Activity calls are given as the source filed them. Calls come from the whole dose curve; as a rule, active = well fitted curve in the direction sought with a large enough effect; inconclusive = small, poorly fitted or top-dose-only effect, or another doubt; inactive = no such curve, though single readings can be large; an effect the other way counts as inactive or inconclusive.

Legend:
CRL-7250 = normal cell line; test: Cytotoxic Profiling of Annotated Libraries Using Quantitative High-Throughput Screening (AID 1296008); conditions: Five cell lines viability, CellTiter-Glo ATP luminescence, 48-72 h; max response: stronger effect = lower value; note: nearly all actives have a fitted effect of over 60% in size; for max response: % is set by controls: 0 for no effect and ±100 for the full control effect
Summary of the method: (§1)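 Cells exposed to compounds for 48 or 72 hr at 37 degrees Celsius. Viability read as ATP-coupled luminescence with CellTiter-Glo after 10 min at room temperature.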

HEK293 = test: as above; conditions: Five cell lines viability, CellTiter-Glo ATP luminescence, 48-72 h; max response: stronger effect = lower value
Summary of the method: as §1

HaCat [1] = test: as above; conditions: Five cell lines viability, CellTiter-Glo ATP luminescence, 48-72 h; max response: stronger effect = lower value
Summary of the method: as §1

KB-3-1 = test: as above; conditions: Five cell lines viability, CellTiter-Glo ATP luminescence, 48-72 h; max response: stronger effect = lower value
Summary of the method: as §1

NIH3T3 [2] = test: as above; conditions: Five cell lines viability, CellTiter-Glo ATP luminescence, 48-72 h; max response: stronger effect = lower value
Summary of the method: as §1

HACAT [3] = test: qHTS assay to identify novel small-molecules to repurpose for Merkel cell carcinoma treatment (AID 1296009); conditions: MCC and control cell lines, CellTiter-Glo viability, 72 h; at 44.8 µM (top of the series) unless noted; note: nearly all actives have a fitted effect of over 60% in size
Summary of the method: (§2)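 Cells were treated for 72 hr at 37 degree celsius with compounds in 8- or 11-point dose response. Viability was read by CellTiter-Glo luminescence, normalized to no-cell (cytotoxicity) and DMSO controls.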

HEK293T = test: as above; conditions: MCC and control cell lines, CellTiter-Glo viability, 72 h; series mostly up to 44.8 µM
Summary of the method: as §2

NIH3T3 [4] = test: as above; conditions: MCC and control cell lines, CellTiter-Glo viability, 72 h; at 44.8 µM (top of the series) unless noted
Summary of the method: as §2

C33A = test: Primary qHTS to identify gynecologic anti-cancer compounds using libraries of approved drugs and bioactive compounds (AID 1345084); conditions: Gynecologic cancer cell panel viability, ATPlite luminescence, 48 h; series mostly up to 57.5 µM; note: % is set by controls: 0 for no effect and ±100 for the full control effect; nearly all actives have a fitted effect of over 55% in size
Summary of the method: (§3)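 Five-concentration response, 48 h; readout is ATP-driven luciferase luminescence.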

CAOV3 = test: as above; conditions: Gynecologic cancer cell panel viability, ATPlite luminescence, 48 h; series mostly up to 57.5 µM
Summary of the method: as §3

CASKI = test: as above; conditions: Gynecologic cancer cell panel viability, ATPlite luminescence, 48 h; series mostly up to 57.5 µM
Summary of the method: as §3

Es-2 = test: as above; conditions: Gynecologic cancer cell panel viability, ATPlite luminescence, 48 h; series mostly up to 57.5 µM
Summary of the method: as §3

HeLa = test: as above; conditions: Gynecologic cancer cell panel viability, ATPlite luminescence, 48 h; series mostly up to 57.5 µM
Summary of the method: as §3

C=C1C[C@]23C[C@H]1CC[C@H]2[C@@]12C=C[C@H](O)[C@@](C)(C(=O)O1)[C@H]2[C@@H]3C(=O)O
inactive: max response (CRL-7250) -5.97% | outcome (HEK293) | outcome (HaCat [1]) | outcome (KB-3-1) | outcome (NIH3T3 [2]) | outcome (HACAT [3]) | Potency (HEK293T) | outcome (NIH3T3 [4]) | Potency (C33A) | Potency (CAOV3) | Potency (CASKI) | Potency (Es-2) | Potency (HeLa)

Cc1nnc(C(C)C)n1C1CC2CCC(C1)N2CC[C@H](NC(=O)C1CCC(F)(F)CC1)c1ccccc1 (stereo not given in full)
inactive: outcome (CRL-7250) | outcome (HEK293) | outcome (HaCat [1]) | max response (KB-3-1) -4.91% | outcome (NIH3T3 [2]) | outcome (HACAT [3]) | Potency (HEK293T) | outcome (NIH3T3 [4]) | Potency (C33A) | Potency (CAOV3) | Potency (CASKI) | Potency (Es-2) | Potency (HeLa)

CC(C)(O)C1=CCC23COC(C2)C(O)(C(=O)O)CCC13 (stereo not given)
inactive: outcome (CRL-7250) | outcome (HEK293) | outcome (HaCat [1]) | max response (KB-3-1) 2.8% | outcome (NIH3T3 [2]) | outcome (HACAT [3]) | Potency (HEK293T) | outcome (NIH3T3 [4]) | Potency (C33A) | Potency (CAOV3) | Potency (CASKI) | Potency (Es-2) | Potency (HeLa)

CCOC(=O)[C@H](CCc1ccccc1)N[C@@H](C)C(=O)N1C2CCCCC2C[C@H]1C(=O)O (stereo not given in full)
inactive: outcome (CRL-7250) | outcome (HEK293) | outcome (HaCat [1]) | max response (KB-3-1) 6.12% | outcome (NIH3T3 [2]) | outcome (HACAT [3]) | Potency (HEK293T) | outcome (NIH3T3 [4]) | Potency (C33A) | Potency (CAOV3) | Potency (CASKI) | Potency (Es-2) | Potency (HeLa)

CC1=CC[C@]2(C(=O)O[C@@H]3O[C@H](CO[C@@H]4O[C@H](CO)[C@@H](O[C@@H]5O[C@@H](C)[C@H](O)[C@@H](O)[C@H]5O)[C@H](O)[C@H]4O)[C@@H](O)[C@H](O)[C@H]3O)CC[C@]3(C)C(CCC4[C@@]5(C)C[C@@H](O)[C@H](O)[C@@](C)(CO)C5CC[C@]43C)C2C1C (stereo not given in full)
inactive: max response (CRL-7250) -9.97% | outcome (HEK293) | outcome (HaCat [1]) | max response (KB-3-1) 0.857% | outcome (NIH3T3 [2]) | outcome (HACAT [3]) inactive [at 9.27 µM] | outcome (HEK293T) inactive [at 9.27 µM] | outcome (NIH3T3 [4]) inactive [at 9.27 µM] | activity change, negative = cytotoxicity (C33A) 6.24% [at 11.6 µM] | activity change, negative = cytotoxicity (CAOV3) 6.14% [at 11.6 µM] | activity change, negative = cytotoxicity (CASKI) 4.37% [at 11.6 µM] | activity change, negative = cytotoxicity (Es-2) 6.73% [at 11.6 µM] | activity change, negative = cytotoxicity (HeLa) 3.93% [at 11.6 µM]

CC(=O)OCC1=C[C@H](O)[C@@H]2C(C(=O)O)=CO[C@@H](O[C@@H]3O[C@H](CO)[C@@H](O)[C@H](O)[C@H]3O)[C@H]12
inactive: outcome (CRL-7250) | outcome (HEK293) | outcome (HaCat [1]) | max response (KB-3-1) -1.91% | outcome (NIH3T3 [2]) | outcome (HACAT [3]) inactive [at 17.4 µM] | Potency (HEK293T) | outcome (NIH3T3 [4]) inactive [at 17.4 µM] | Potency (C33A) | Potency (CAOV3) | Potency (CASKI) | Potency (Es-2) | Potency (HeLa)

COc1cc(C2c3cc(O)c(OC)cc3CC(CO)C2CO)ccc1O (stereo not given)
inactive: outcome (CRL-7250) | outcome (HEK293) | outcome (HaCat [1]) | outcome (KB-3-1) | outcome (NIH3T3 [2]) | outcome (HACAT [3]) | Potency (HEK293T) | outcome (NIH3T3 [4]) | Potency (C33A) | Potency (CAOV3) | Potency (CASKI) | Potency (Es-2) | Potency (HeLa)

CC(=O)OC(CSC1CCC(=O)OC(C)CCC(=O)C1)C(=O)O (stereo not given)
inactive: max response (CRL-7250) -6.05% | outcome (HEK293) | outcome (HaCat [1]) | outcome (KB-3-1) | outcome (NIH3T3 [2]) | outcome (HACAT [3]) | Potency (HEK293T) | outcome (NIH3T3 [4]) | Potency (C33A) | Potency (CAOV3) | Potency (CASKI) | Potency (Es-2) | Potency (HeLa)

CC(=O)OC1C=C(C(=O)O)C2(CO)CCC(C)C(C)(CCc3ccoc3)C2C1 (stereo not given)
inactive: max response (CRL-7250) -9.02% | outcome (HEK293) | outcome (HaCat [1]) | outcome (KB-3-1) | outcome (NIH3T3 [2]) | outcome (HACAT [3]) inactive [at 17.4 µM] | Potency (HEK293T) | outcome (NIH3T3 [4]) inactive [at 17.4 µM] | Potency (C33A) | Potency (CAOV3) | Potency (CASKI) | Potency (Es-2) | Potency (HeLa)

COc1cc(/C=C/c2cc(O)cc(O[C@@H]3O[C@H](CO)[C@@H](O)[C@H](O)[C@H]3O)c2)ccc1O
inactive: max response (CRL-7250) 2.61% | outcome (HEK293) | outcome (HaCat [1]) | max response (KB-3-1) 4.08% | outcome (NIH3T3 [2]) | outcome (HACAT [3]) inactive [at 17.4 µM] | Potency (HEK293T) | outcome (NIH3T3 [4]) inactive [at 17.4 µM] | Potency (C33A) | Potency (CAOV3) | Potency (CASKI) | Potency (Es-2) | Potency (HeLa)

CC1(C)CC[C@]2(C(=O)O[C@@H]3O[C@H](CO)[C@@H](O)[C@H](O)[C@H]3O)CC[C@]3(C)C(=CCC4[C@@]5(C)C[C@@H](O)[C@H](O)C(CO)(CO)C5CC[C@]43C)C2[C@@H]1O (stereo not given in full)
inactive: max response (CRL-7250) 3.1% | outcome (HEK293) | outcome (HaCat [1]) | max response (KB-3-1) 8.19% | outcome (NIH3T3 [2]) | outcome (HACAT [3]) inactive [at 17.4 µM] | Potency (HEK293T) | outcome (NIH3T3 [4]) inactive [at 17.4 µM] | Potency (C33A) | Potency (CAOV3) | Potency (CASKI) | Potency (Es-2) | Potency (HeLa)

COc1cc(C(C)=O)ccc1O[C@@H]1O[C@H](CO[C@@H]2O[C@@H](C)[C@H](O)[C@@H](O)[C@H]2O)[C@@H](O)[C@H](O)[C@H]1O
inactive: max response (CRL-7250) -2.17% | outcome (HEK293) | outcome (HaCat [1]) | outcome (KB-3-1) | outcome (NIH3T3 [2]) | outcome (HACAT [3]) inactive [at 17.4 µM] | Potency (HEK293T) | outcome (NIH3T3 [4]) inactive [at 17.4 µM] | Potency (C33A) | Potency (CAOV3) | Potency (CASKI) | Potency (Es-2) | Potency (HeLa)

CCC(C)C(=O)O[C@@H]1[C@@H](O)[C@@H](O[C@H]2O[C@H](CO)[C@@H](O)[C@H](O)[C@H]2O)O[C@H](CO)[C@H]1O (stereo not given in full)
inactive: outcome (CRL-7250) | outcome (HEK293) | outcome (HaCat [1]) | outcome (KB-3-1) | outcome (NIH3T3 [2]) | outcome (HACAT [3]) inactive [at 17.4 µM] | Potency (HEK293T) | outcome (NIH3T3 [4]) inactive [at 17.4 µM] | Potency (C33A) | Potency (CAOV3) | Potency (CASKI) | Potency (Es-2) | Potency (HeLa)

CC(C)=CCc1ccc(Oc2c(O)cc(C)cc2CO)c(C(=O)O)c1O
inactive: max response (CRL-7250) -1.26% | outcome (HEK293) | outcome (HaCat [1]) | outcome (KB-3-1) | outcome (NIH3T3 [2]) | outcome (HACAT [3]) | Potency (HEK293T) | outcome (NIH3T3 [4]) | Potency (C33A) | Potency (CAOV3) | Potency (CASKI) | Potency (Es-2) | Potency (HeLa)

Cc1cc(O)cc(Oc2cc(C)c(C(=O)O)c(O)c2)c1
inactive: max response (CRL-7250) -27.9% | outcome (HEK293) | outcome (HaCat [1]) | outcome (KB-3-1) | max response (NIH3T3 [2]) 4.83% | outcome (HACAT [3]) | Potency (HEK293T) | Potency (C33A) | Potency (CAOV3) | Potency (CASKI) | Potency (Es-2) | Potency (HeLa)

CN1CC[C@@H](NC(=O)Nc2ccc(C#N)cc2)C[C@@H]1c1nc2ccccc2[nH]1
inactive: max response (CRL-7250) -0.913% | outcome (HEK293) | outcome (HaCat [1]) | max response (KB-3-1) -8.77% | max response (NIH3T3 [2]) 4.24% | outcome (HACAT [3]) | Potency (HEK293T) | Potency (C33A) | Potency (CAOV3) | Potency (CASKI) | Potency (Es-2) | Potency (HeLa)

CCOC(=O)c1ccnc(CNCC(=O)N(CC)CCN(C)C)c1
inactive: max response (CRL-7250) 3.74% | outcome (HEK293) | outcome (HaCat [1]) | max response (KB-3-1) 5.64% | outcome (NIH3T3 [2]) | outcome (HACAT [3]) | Potency (HEK293T) | outcome (NIH3T3 [4]) | Potency (C33A) | Potency (CASKI) | Potency (Es-2) | Potency (HeLa)

COc1cc(C2Oc3c(OC)cc(CCCO[C@@H]4O[C@H](CO)[C@@H](O)[C@H](O)[C@H]4O)cc3C2CO)ccc1O (stereo not given in full)
inactive: max response (CRL-7250) -0.0218% | outcome (HEK293) | outcome (HaCat [1]) | max response (KB-3-1) 1.37% | max response (NIH3T3 [2]) 3.22% | outcome (HACAT [3]) inactive [at 17.4 µM] | Potency (HEK293T) | Potency (C33A) | Potency (CAOV3) | Potency (CASKI) | Potency (Es-2) | Potency (HeLa)
